Structures are written as SMILES. The source made the active and inactive calls. Rule for the calls: active = hit-call score of the fitted dose curve at least 0.9, where 1 is the maximum; inactive = score below 0.9.

The nature of this experiment: ATG_FoxO_CIS: Attagene CIS-FACTORIAL HepG2 Assay for human Forkhead box O (FoxO) (AID 2282943). The conditions noted are these: HepG2 Attagene cis-reporter, FoxO element, mRNA; actives raise or lower the signal. The protocol:
ATG_CIS is a cell-based, multiplexed-readout assay that uses HepG2, a human liver cell line, with measurements taken at 24 hours after chemical dosing in a 24-well plate.ATG_FoxO_CIS is one of 52 assay component(s) measured or calculated from the ATG_CIS assay. It is designed to make measurements of mRNA induction, a form of inducible reporter, as detected with fluorescence intensity signals by Reverse transcription polymerase chain reaction (RT-PCR) and Capillary electrophoresis technology.Data from the assay component ATG_FoxO_CIS was analyzed into 1 assay endpoint. This assay endpoint, ATG_FoxO_CIS, was analyzed with bidirectional fitting relative to DMSO as the negative control and baseline of activity. Using a type of inducible reporter, measures of mRNA for gain or loss-of-signal activity can be used to understand the reporter gene at the transcription factor-level as they relate to the gene FOXO1 and FOXO3. Furthermore, this assay endpoint can be referred to as a primary readout, because this assay has produced multiple assay endpoints where this one serves a reporter gene function. To generalize the intended target to other relatable targets, this assay endpoint is annotated to the dna binding intended target family, where the subfamily is forkhead box protein.
Human liver HepG2 cells are transiently transfected with multiple reporter transcription units (MRTUs) in 6-well plates using FuGene 6 reagent (Roche; 3 ml FuGene/1 mg DNA). The MRTU constructs are regulated by a cis-regulating element (promoter). […] A major difference between the CIS and TRANS system is that in CIS activities of endogenous TFs are measured, whereas the TRANS assay evaluates changes in activities of exogenous, chimeric NR-Gal4 proteins. […] At the end of 24 hour incubation, total RNA was isolated using TriZol reagent (Invitrogen). The isolated RNA is then reverse-transcribed using oligo(dT) primer and Mo-MLV reverse transcriptase (Invitrogen) with DNAse I (Ambion) treatment for 30 min. The one-tenth of the produced cDNA was amplified by PCR using Taq DNA polymerase (Invitrogen) and two reporter sequence-specific primers. The PCR products were fluorescently labeled by primer extension with 6-arboxyfluorescein (6-FAM) 5'-labeled reporter sequence-specific primer (2 min at 95 C, 20 s at 68 C and 10 min at 72 C) and these products were digested with 5U of HpaI (New England Biolabs) for 2h at 37 C. The fragments were purified using Qiaquick PCR columns (Qiagen), analyzed on an ABI 3130xL genetic analyzer (Applied Biosystems) with peak positions identified by using a set of X-rhodamine (ROX)-labeled MapMarker1000 molecular weight standards (BioVentures). The raw capillary electrophoresis data was processed using Attagraph software (Attagene).
For `CCCCCCC(O)CCOC(C)=O` (stereo not given), the call was inactive.
Consider `CCCCCCCCCOS(=O)(=O)O`, for which the result was inactive.
Regarding `C=C(C)CCCC(C)CCO` (stereo not given), the outcome was inactive.
With `CCO[Si](CCC#N)(OCC)OCC`, the result was inactive.
In the case of `CCCCOCCOCCO`, the result was inactive.
As for `C=C(C)C(=O)OCCOCCOC(=O)C(=C)C`, the compound was called inactive.
For the compound `CC/C=C\C#N`, the compound was called inactive.
On to `CC(C)COC(=O)c1ccccc1`, for which the outcome was inactive.
The same measure, in the same setting: to `CN(C)CCC=C1c2ccccc2CCc2ccccc21` belongs “inactive”; to `CC(CCO)CC(C)(C)C` (stereo not given), “inactive”.
On to `CCOC(=O)COC(=O)c1ccccc1C(=O)OCC`, for which the compound was classed as inactive.
`O=C(OCc1ccccc1)c1ccccc1O`: the compound was called inactive.
Turning to `CCCCCCCCOS(=O)(=O)O`, the result was inactive.
Consider `CCC(C)COC(=O)CC(C)C` (stereo not given), for which the outcome was inactive.
Consider `CCO[Si](CC)(OCC)OCC`, for which the outcome was inactive.
In the case of `OCCN1CCOCC1`, the call was inactive.
For `CC1(C)[C@H](C=C(Cl)Cl)[C@H]1C(=O)OCc1cccc(Oc2ccccc2)c1`, the compound was classed as inactive.
`C=CC(O)CCCCC` (stereo not given): the AC50 was 100 µM (active).
For the compound `C1CCCNCC1`, the result was inactive.
The same measure, in the same setting: in the case of `CC(C)(C)c1cccc(O)c1` it was “inactive”; in that of `NC(=O)NC(N)=O`, “inactive”; in that of `C1COCO1`, “inactive”.
Consider `N=C1N=C(N)c2ccccc21`, for which the compound was called inactive.
With `CC1=CCC(C(C)(C)O)CC1` (stereo not given), the compound was called inactive.
Consider `O=C1OCc2ccccc21`, for which the outcome was inactive.
In the case of `CCCC[N+](C)(CCCC)CCCC`, the outcome was inactive.
Consider `CCOC(=O)CC1(C)OCC(C)O1` (stereo not given), for which the result was inactive.
Consider `COc1ccccc1NC(=O)CC(C)=O`, for which the outcome was inactive.
Regarding `CC(=O)N(C)C`, the call was inactive.
The same measure, in the same setting: to `CC1(C)CC(N)CC(C)(CN)C1` (stereo not given) belongs “inactive”; to `CC/C(=C(\c1ccccc1)c1ccc(OCCN(C)C)cc1)c1ccccc1`, “inactive”; to `CC(O)COCC(C)O` (stereo not given), “inactive”.
On the same count and under the same terms, to `OCC=Cc1ccccc1` belongs “inactive”; to `COC(=O)c1ccc(C(=O)OC)cc1`, “inactive”.
For the compound `OC[C@@H](O)[C@H](O)[C@@H](O)[C@@H](O)CO`, the compound was classed as inactive.
For the compound `C=CCOCC(O)CO` (stereo not given), the call was inactive.
Consider `CCCO`, for which the call was inactive.
Regarding `CCCOC(=O)CC`, the compound was called inactive.
As for `CCC(=O)OC(C)(C)C1CC=C(C)CC1` (stereo not given), the outcome was inactive.
For the compound `CCCCOC(=O)C(C)OC(=O)CCC` (stereo not given), the result was inactive.

The record behind these values is PubChem BioAssay (EPA / NIEHS).
